Screens (PubChem BioAssay)
TDP1 inh – TDP1 (human) enzyme inhibition. Potency, µM (top dose mostly 130 µM), for inactives: at the top dose activity change, negative = inhibition, most hits filed as inhibitors. 350,000 tested, 0.28% active. recombinant TDP1, AlphaScreen DNA substrate cleavage. Q9NUW8; also: potency is read from the fitted curve at half-maximal effect; nearly all actives have a fitted effect of over 40% in size
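Steps: enzyme plus compound, 15 min RT; add biotin/phosphotyrosine-FITC oligonucleotide (15 nM final), react 5 min; add donor/acceptor beads (10 ug/ml final), 10 min; read AlphaScreen. Tdp1 at 1 nM final.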
TDP1 cell noCPT – qHTS for Inhibitors of human tyrosyl-DNA phosphodiesterase 1 (TDP1): qHTS in cells in absence of CPT; AID 686978, 2013; DT40 Tdp1-/- hTDP1 cells, no CPT, ATP luminescence, 48 h; 420,000 tested, 15% active; Potency, µM (doses to about 46.2 µM), without a hit: at the top dose activity change, negative = growth inhibition, hits mostly inhibitors; also: potency is read from the fitted curve at half-maximal effect; nearly all actives have a fitted effect of over 55% in size
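Stably hTDP1-transfected Tdp1-null chicken DT40 cells were treated with library compounds minus camptothecin and grown for at least 48 hr at 37 °C, after which cellular ATP was quantified by luminescence.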
CtBP-E1A blk – CtBP/E1A binding inhibition. AlphaScreen GST-E1A/His-CtBP binding, 1536-well; stronger effect = lower value. activity change, % (test concentration not listed). 340,000 tested, 0.49% active; in the data active = activity change below about -65%; inconclusive = mostly about -30% to -63%
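Steps: dispense buffer (Tris pH 8.0, NaCl 300 mM, TCEP 1 mM, BSA, Tween 20); add 5X protein mix (GST-E1A, His-CtBP, 125 nM each); pin 23 nL compound; 2 h at 37 °C, dark; add 5X beads (50 ug/mL); 1 h; read.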
IL1B secr inh – inflammasome signaling inhibition, IL-1 beta readout; activity change, % at 57.5 µM; THP-1 LPS/ATP IL-1B secretion, AlphaLISA, 16 h; stronger effect = lower value; 360,000 tested, 4.7% active; in the data active = activity change below about -50%; inconclusive = mostly about -30% to -49%
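THP-1 cells pretreated 1 hr with compounds (up to 57.5 uM final), then stimulated with LPS (250 ng/mL final) plus ATP (1.25 mM final); secreted IL-1B measured by AlphaLISA after 16 hr, decreased signal indicating inhibition.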
Six1-Eya2 inh – blocks human Six1 binding to Eya2 | activity change, % (concentration not given with the values) | 360,000 tested, 0.56% active | Q15475+O00167 | AlphaScreen GST-Six1/His-Eya2 binding, biochemical; stronger effect = lower value | AID 651725; in the data active = activity change below about -65%; inconclusive = mostly about -30% to -63%
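Six1/Eya2 binding was read as AlphaScreen signal after compounds were pinned into GST-Six1 plus His-tagged Eya2 (5X stock 250/500 nM) in pH 8.0 Tris/NaCl/TCEP buffer, beads added, then incubated 1 h, 37 C, dark.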
TDP1 cell CPT – growth inhibition of DT40 Tdp1-/-;hTDP1 cells with camptothecin (screen for TDP1 inhibitors) | chicken DT40 Tdp1-/-;hTDP1 cells + 20 nM CPT, ATP luminescence, 48 h | Potency, µM (series often up to 46.2 µM), without a hit: top-dose activity change, negative = growth inhibition, actives largely listed as inhibitors | 420,000 tested, 12% active; also: potency is read from the fitted curve at half-maximal effect; nearly all actives have a fitted effect of over 55% in size
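Chicken DT40 Tdp1-/- cells complemented with human TDP1, 400 cells/well, exposed to compounds plus 20 nM camptothecin for at least 48 h at 37 C; viability read as ATP content by CellTiter-Glo luminescence.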
* = called active by the depositor; ? = inconclusive; / = no result given; [ ] = another dose, or the depositor's remark. Shown are actives, neighbours in structure and some others; about 18% of the full set was active somewhere. Unless noted, calls follow the shape of the dose curve; as a rule, active = well fitted curve in the direction sought with a large enough effect; inconclusive = small, poorly fitted or top-dose-only effect, or another doubt; inactive = no such curve, though single readings can be large; an effect the other way counts as inactive or inconclusive. % is scaled to controls: 0 for no effect and ±100 for the full control effect.

SMILES	TDP1 inh	TDP1 cell noCPT	CtBP-E1A blk	IL1B secr inh	Six1-Eya2 inh	TDP1 cell CPT
COc1cc(-c2ccno2)ccc1S(=O)(=O)N1CCN(c2ccccc2F)CC1	-1%	-22%	/	/	/	-5%
O=C(NNC(=O)c1ccc(Br)s1)c1cccc(S(=O)(=O)N2CCCC2)c1	2%	?	/	24	-21	-13%
CCCCN1C(=O)C(O)(CC(=O)c2c(C)n[nH]c2C)c2cc(Br)ccc21 (configuration not stated)	5%	-20%	7	6	1	3%
Cn1cc(CNC(=O)C2c3ccccc3Oc3ccccc32)cn1	2%	-13%	6	-7	-3	-5%
Cn1nc(-c2ccccc2F)c2cc(C(=O)Nc3ccc4c(c3)OCCO4)sc21	8%	21µM*	-18	-65*	-10	?
COc1cccc(-n2nc(C(=O)NCC3CCCO3)c3ccccc3c2=O)c1 (configuration not stated)	2%	4%	2	-11	2	-5%
Cc1cccc(N2CCN(C(=O)CCC(=O)N3CC(C)Oc4ccc(C)cc43)CC2C)c1 (configuration not stated)	/	?	0	-26	0	16µM*
O=C(NC(=S)Nc1ccc2oc(=O)ccc2c1)c1ccco1	5%	-26%	6	35	3	-1%
COCc1c(C(=O)N2CCN(Cc3ccc4c(c3)OCO4)CC2)oc2ccccc12	3%	?	-26	-3	-7	?
COc1ccc(N2C(=O)CSC2c2ccc(F)cc2)cc1 (configuration not stated)	/	-14%	6	-12	3	3%
c1csc(-c2ccc3nncn3c2)c1	/	-5%	-14	47	-3	?
Fc1cccc(-c2nnn3c2nc(NCc2ccc4c(c2)OCO4)c2ccccc23)c1	1%	?	/	/	/	-7%
COc1ccccc1-c1cc(C(=O)N/N=C/C=C/c2ccccc2[N+](=O)[O-])c2ccccc2n1	9%	21µM*	?	-51*	-27	18µM*
CCOC(=O)c1[nH]c(C)c(C(=O)NCc2ccc(OC)cc2)c1C	-1%	-2%	-1	-4	-2	10%
COc1ccc(O)c(CN2CCCC(C(=O)Nc3cccc(-n4cccn4)c3)C2)c1 (configuration not stated)	6%	?	0	-6	-15	?
COc1cc(C(=O)NCCCNc2nc3cc(C)c(C)cc3cc2C#N)cc(OC)c1OC	5%	23µM*	0	-19	10	?
COC1=CC(=O)c2ccccc2C1=O	2%	4.1µM*	-25	9	-17	3.7µM*
Cn1nc(-c2ccccc2)c(N2CCCCC2)cc1=O	-2%	?	-6	-5	1	-4%
CC(=O)N1CCN(c2ccc(NC(=O)c3ccc(Br)o3)cc2Cl)CC1	0%	26µM*	0	?	18	16µM*
CC(C)CCNC(=O)C1CCN(C(=O)N2CCOc3ccc(Cl)cc32)CC1	0%	?	/	/	/	26µM*
CCOc1ccccc1N1CCN(C(=O)NCc2ccc(F)cc2)CC1	1%	-10%	0	-9	20	-22%
CCOc1ccc(NC(=S)N2CCC(C(=O)c3ccc(OC)cc3)CC2)cc1	/	18µM*	-25	-7	-1	16µM*
CCOC(=O)c1c(C)sc2c1N(C(=O)CN(CC)CC)c1cc(Cl)ccc1S2	5%	?	-12	-20	-12	18µM*
COc1ccc(C(C)(C)C)cc1NC(=O)COC(=O)c1cnc(C)cn1	0%	-1%	-6	43	1	-8%
CCCCCC(=O)Nc1cccc(C2=NOC3(C2)C[C@@H](C(N)=O)N(C(=O)c2ccc(OC)cc2)C3)c1 (some centres not stated)	2%	2%	-12	-17	-3	-25%
SMILES	TDP1 inh	TDP1 cell noCPT	CtBP-E1A blk	IL1B secr inh	Six1-Eya2 inh	TDP1 cell CPT
O=C(/C=C/c1ccc([N+](=O)[O-])cc1)NCc1ccccn1	-1%	-6%	9	15	2	?
COc1ccc(C)cc1S(=O)(=O)N(CC(=O)NCc1ccc(Cl)cc1)Cc1ccccc1	-1%	?	16	-61*	0	21µM*
CCN(CC)S(=O)(=O)c1ccc(N2CCCC2)c(NS(=O)(=O)c2ccc(OC)cc2)c1	6%	16µM*	-11	10	-2	?
Cc1ccc(NC(=O)CCCN2C(=O)COc3ccc(C)cc32)c(Cl)c1	-3%	7.3µM*	/	/	/	?
CCOc1ccc(S(=O)(=O)Nc2ccc(C(=O)NNC(=O)c3ccncc3)cc2)cc1	-10%[0.505 µM]	-2%	2	13	-6	-21%
CCOc1ccc(C(=O)Nc2cccc(NC(=O)c3cccs3)c2)cc1[N+](=O)[O-]	5%	18µM*	/	-25	-11	?
CC[C@H](C)[C@H](NC(=O)[C@H](CCC(=O)O)NC(=O)[C@H](C)NC(=O)[C@@H](NC(=O)[C@H](Cc1cnc[nH]1)NC(=O)[C@@H](NC(=O)[C@H](CCC(=O)O)NC(=O)[C@H](C)NC(=O)[C@@H](NC(=O)[C@H](CC(C)C)NC(=O)[C@H](Cc1cnc[nH]1)NC(=O)[C@H](Cc1cnc[nH]1)NC(=O)[C@H](CC(C)C)NC(=O)[C@H](Cc1c[nH]c2ccccc12)NC(=O)[C@H](Cc1ccccc1)NC(=O)[C@H](CCCNC(=N)N)NC(=O)[C@H](CCCNC(=N)N)NC(=O)[C@H](CCCNC(=N)N)NC(=O)[C@H](CC(C)C)NC(=O)[C@H](CC(=O)O)NC(=O)[C@H](CCC(N)=O)NC(=O)[C@@H](NC(=O)[C@H](CO)NC(=O)[C@H](CCCCN)NC(=O)CNC(=O)[C@H](CCCCN)NC(=O)[C@H](CC(=O)O)NC(=O)[C@H](Cc1cnc[nH]1)NC(=O)[C@H](CC(C)C)NC(=O)[C@H](CC(C)C)NC(=O)[C@H](CCC(N)=O)NC(=O)[C@@H](NC(=O)[C@H](CCC(=O)O)NC(=O)[C@H](CO)NC(=O)[C@@H](NC(=O)[C@H](C)N)C(C)C)[C@@H](C)CC)[C@@H](C)CC)[C@@H](C)CC)[C@@H](C)CC)[C@@H](C)O)C(=O)O	15%	/	/	/	/	/
O=C1C=C(c2cccc(O)c2)C[C@@H](c2ccc(F)cc2)C1	0%	?	-12	-12	-10	21µM*
CCN1CCN(c2ccc(NC(=O)c3ccco3)cc2)CC1	1%	20%	0	-12	5	3%
CN(Cc1ccccc1)C(=O)c1[nH]cnc1C(=O)NCCCCCNC(=O)OC(C)(C)C	0%	18µM*	/	-3	-5	?
CCn1c(CCCNC(=O)c2ccco2)nc2ccccc21	/	-21%	5	18	0	4%
CCNC(=O)c1cc2c(c(-c3cccc(-c4ccccc4F)c3)n1)[C@H](CCO)N(C(=O)CC)C2	/	5.8µM*	5	38	-4	7.3µM*
CCOc1cc(/C=N/NC(N)=S)cc(Br)c1OCc1ccccc1C	-9%	16µM*	-1	68	-5	5.8µM*
Cc1cc(C)c(CN2CCN(CCCn3cnc(C(=O)Nc4ccc(C)c(C)c4)n3)CC2)c(C)c1	/	15µM*	-18	?	-16	?
CC(C)[C@H](CN1CCC[C@H]1CN1C(N)=NC[C@H]1C(C)C)N1C[C@@H](Cc2ccccc2)N(CCCC2CCCC2)C1=N	3%	?	-7	-60*	-1	?
COC(=O)C(Cc1c[nH]c2ccccc12)NC(=O)c1ccc2nc[nH]c2c1 (configuration not stated)	9%	10%	0	-68*	-12	12%
